In all, about 310,000 compounds went through this assay and about 14,000 (4.5%) showed an effect of 50% or more. Effects have a minus sign here. What follows is part of a selection rich in strong results, with near analogues and random picks from the rest.
Target: human ether-à-go-go-related gene (hERG) potassium channel (human, UniProt Q12809)
Test: primary screen, population patch clamp on CHO cells stably expressing hERG; higher = less effect of the substance
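Further: peak tail current of the secondary pulse compared with the same well before compound.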

Sequence of human ether-à-go-go-related gene (hERG) potassium channel (Q12809 whole entry, looked up): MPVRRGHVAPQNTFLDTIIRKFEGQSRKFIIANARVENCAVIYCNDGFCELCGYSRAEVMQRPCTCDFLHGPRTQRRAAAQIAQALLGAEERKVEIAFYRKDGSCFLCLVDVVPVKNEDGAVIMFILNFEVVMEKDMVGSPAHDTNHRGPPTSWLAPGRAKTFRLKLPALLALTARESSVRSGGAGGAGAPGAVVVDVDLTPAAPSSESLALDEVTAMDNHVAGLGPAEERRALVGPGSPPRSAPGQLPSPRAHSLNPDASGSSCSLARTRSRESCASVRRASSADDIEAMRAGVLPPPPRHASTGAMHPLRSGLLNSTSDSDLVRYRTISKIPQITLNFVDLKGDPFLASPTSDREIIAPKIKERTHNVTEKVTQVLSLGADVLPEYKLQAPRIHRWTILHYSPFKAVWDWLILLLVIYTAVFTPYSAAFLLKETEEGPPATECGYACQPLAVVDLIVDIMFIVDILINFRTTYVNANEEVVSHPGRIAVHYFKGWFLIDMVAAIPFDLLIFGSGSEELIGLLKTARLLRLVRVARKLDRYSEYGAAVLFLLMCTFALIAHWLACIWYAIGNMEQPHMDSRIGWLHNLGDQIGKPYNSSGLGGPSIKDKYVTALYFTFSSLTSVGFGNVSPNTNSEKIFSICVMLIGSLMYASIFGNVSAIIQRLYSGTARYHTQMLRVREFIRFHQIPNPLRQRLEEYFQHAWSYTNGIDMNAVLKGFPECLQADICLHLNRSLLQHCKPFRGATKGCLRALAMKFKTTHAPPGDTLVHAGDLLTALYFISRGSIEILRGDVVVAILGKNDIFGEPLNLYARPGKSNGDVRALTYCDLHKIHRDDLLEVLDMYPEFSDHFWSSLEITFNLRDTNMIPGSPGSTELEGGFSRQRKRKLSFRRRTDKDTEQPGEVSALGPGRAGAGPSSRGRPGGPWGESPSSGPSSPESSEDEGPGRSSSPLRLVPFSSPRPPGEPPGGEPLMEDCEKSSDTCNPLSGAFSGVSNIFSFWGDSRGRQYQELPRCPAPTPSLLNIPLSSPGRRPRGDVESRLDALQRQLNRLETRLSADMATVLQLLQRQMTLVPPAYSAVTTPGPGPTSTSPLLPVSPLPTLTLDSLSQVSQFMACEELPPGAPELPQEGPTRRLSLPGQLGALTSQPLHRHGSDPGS

Structure (SMILES)	hERG current change (%, negative = inhibition) at 10uM [%]
Cc1cc(C)cc(C(=O)N2CCN=C2SCc2ccc([N+](=O)[O-])cc2)c1	-23.5
Cc1ccc(N(Cc2ccccc2)C(=O)c2cc(S(=O)(=O)N3CCOCC3)ccc2C)cc1	-27.4
CCC(C)(C(=O)Nc1ccccc1C)N(C(=O)CNC(C)=O)c1ccc(C)cc1 (centres unmarked)	14.8
CC(C)CC(C(=O)N1CCOCC1)N1Cc2ccccc2C1=O (centres unmarked)	29.3
CCC1Oc2ccccc2N(CC(=O)NCCCN2CCOCC2)C1=O (centres unmarked)	-4.71
COc1ccc(-c2cc(-c3ccc(OC)cc3)c(C#N)c(SC)n2)cc1	5.38
Cc1sc2ncnc(N/N=C/c3cccc(O)c3)c2c1C	-61.9
COc1ccc(S(=O)(=O)NCC(c2cccnc2)N2CCN(C)CC2)cc1OC (centres unmarked)	10.7
COc1ccc(CC(=O)NCC2CCCN(Cc3cccc(C(F)(F)F)c3)C2)cc1 (centres unmarked)	-28
COc1cc(CN2CCCC(CO)(Cc3ccccc3)C2)ccc1O (centres unmarked)	-17.6
C=C[C@@]1(C)CC(=O)[C@]2(O)[C@@]3(C)[C@@H](O)CCC(C)(C)[C@@H]3[C@H](OC(C)=O)[C@H](O)[C@@]2(C)O1	7.62
COc1cccc(CNc2nc3ccccc3n2CCN2CCCCC2)c1	-59.3
COc1ccc(N2CCN(C(=O)CCN3C(=O)C4C5C=CC(C5)C4C3=O)CC2)cc1 (centres unmarked)	-0.214
Br.COC(=O)COc1ccc(C(=O)Cn2c(NCCCO)nc3ccccc32)cc1	-2.45
O=C(COc1ccc([N+](=O)[O-])cc1)N1CCc2ccccc2C1	-54.5
CC(C)(C)OC(=O)NCCCCCc1nnc(SCC(=O)Nc2cccc(Cl)c2)o1	-50.7
Cc1ccc(C(=O)N2CCN(c3ccccc3)CC2)cc1C	4.41
COCCCNC(=O)Cn1cc(C(C)=O)c2ccccc21	17.7
O=C(NCc1ccco1)c1cc2cc3ccc(Cl)cc3nc2o1	4.32
CC1CCCCC1NC(=O)c1cn(C)c2ccc(S(=O)(=O)N3CCCC3)cc2c1=O (centres unmarked)	-0.37
COCC(C)NC(=O)c1ccc2c(c1)S(=O)(=O)c1ccccc1C2=O (centres unmarked)	3.96
CCOC(=O)c1cccc(NC(=O)COc2ccc([N+](=O)[O-])cc2)c1	-68
Cc1oc(-c2cccc(Cl)c2)nc1CN1CCCC(C(=O)NC(C)c2ccc3c(c2)OCCO3)C1 (centres unmarked)	-57.5
COc1ccc(C)cc1N/C(N)=N/c1nc(C)cc(C)n1	-74.4
COCCCNC(=S)Nc1ccc(OC(F)F)cc1C	7.74
O=C(Nc1ccc(Cl)cn1)c1cccc(S(=O)(=O)N2CCOCC2)c1	-65.4
CCOc1ccc(-c2nnc3ccc(SCC(=O)N4CCCCC4)nn23)cc1	-5.88

Structure (SMILES)	hERG current change (%, negative = inhibition) at 10uM [%]
CCOC(=O)c1cc2c(=O)n3ccccc3nc2n(CCCOC)c1=NC(=O)c1ccncc1	-87.3
CCC(=O)N1CCN(c2c(Cl)cccc2[N+](=O)[O-])CC1	-13.5
COc1ccc2[nH]cc(C(=O)CN(C)CCc3ccc(OC)c(OC)c3)c2c1	-70.3
COc1cccc(N2C(=O)Nc3ccc(Br)cc3C2(O)C(=O)NCCCN(C)C)c1 (centres unmarked)	19.3
N=c1n(CC(=O)c2ccc(Br)cc2)c2ccccc2n1Cc1ccccc1.[Br-]	-9.25
CCOc1ccccc1CN1CCN(S(=O)(=O)CC)CC1.O=C(O)C(=O)O	10.7
O=C(/C=C/c1ccccc1)Nc1cc(NC(=O)/C=C/c2ccccc2)cc(C(=O)O)c1	21.4
CCC1CCc2sc(C(=O)NCC(c3ccc(OC)cc3)N3CCOCC3)cc2C1 (centres unmarked)	-5.82
Cc1ccccc1NC(=O)NCc1ccc2c(c1)OCO2	11.6
O=C(CSc1nnc(COc2ccc3c(c2)CCCC3)o1)Nc1ccc(F)cc1	10.2
CN(CC(=O)OCC(=O)Nc1ccccc1)S(=O)(=O)c1ccc(Cl)cc1	-19.9
Cc1cccn2c(CN(C)CC3CCCCO3)c(C(=O)N3CCCCC3)nc12 (centres unmarked)	20.9
O=C(/C=C/c1ccccc1Cl)N(Cc1ccc(Cl)cc1)C1CCS(=O)(=O)C1 (centres unmarked)	1.48
Cc1ccc(S(=O)(=O)N2CCN(CC(=O)N3CCOCC3)CC2)cc1	16.8
Cc1ccc(CNc2cc(C(=O)O)ccc2C)s1	19.2
COc1cccc(-c2nc(CS(=O)(=O)CC(=O)NCCCN3CCc4ccccc4C3)c(C)o2)c1	-71.6
CC(CN1CCOCC1)C(=O)c1ccccc1.Cl (centres unmarked)	8.47
C/C(=N\NC(=O)c1ccncc1)c1cc2ccccc2o1	-20.5
CCOc1cccc(/C=N/Nc2ccc(S(=O)(=O)N(CC)CC)cn2)c1O	6.79
CNC[C@H](NC[C@@H](NCCCc1ccccc1)c1ccccc1)[C@H](C)O	11.7
CC(CCc1ccccc1)NC(=O)CNC(=O)N1CC(=O)Nc2ccccc21 (centres unmarked)	-2.77
Cc1ccc(-n2[nH]c(C)c(/C=N/c3ccccn3)c2=O)cc1	2.58
CC1(C)CC(NC(=S)NCc2ccco2)CC(C)(C)N1	18.9
Cc1ccc(/C=N/n2c(COc3ccccc3)n[nH]c2=S)s1	14.6
COC(=O)c1nnn(CC(=O)NC(=O)Nc2cccc(Cl)c2C)c1C(=O)OC	-0.536
COc1ccc(-c2nn(-c3ccccc3)cc2CNCCN2CCOC2=O)c(F)c1	-11.9

Source: article PMC4336329 (PLoS ONE, 2015)
